# Bioassay records deposited in PubChem BioAssay by several laboratories.
# Compounds with a hit are over-represented: about 2.1% of the library has one in this group of screens.
# aDG glyco act: alpha-DG glycosylation activation. activation, % at 10 µM. 360,000 tested, 0.22% active. AID 624168. Pro5-aDG cells, alpha-DG glycosylation AlphaScreen (IIH6); 0% Pro5, 100% B10-LARGE cell signal;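 active = activation of at least 8% versus controls, or a plate z-score of at least 8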;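 also: Pro5 are CHO cells carrying HIG-tagged alpha-DG that lacks glycosylation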
# HIV Env fusion: inhibitors of HIV Env-mediated cell fusion | 360,000 tested, 1.1% active | inhibition, % at 12.3 µM | HeLa-JRFL Env/CEM21 cell fusion, luciferase | AID 651610;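 active = mean replicate inhibition score of at least 50 and every replicate individually at or above 50; inconclusive = only one of the two criteria met; inactive = mean below 50 and not all replicates reaching 50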;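 also: 0% = plate neutral controls and 100% = maraviroc near 300 nM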
# GalR3 antagonist: human GalR3 antagonism | 360,000 tested, 0.44% active | O60755 | inhibition, % at 3 µM | HEK293 GalR3-CNG cAMP membrane potential fluorescence; galR3 body fused to GalR1 C-terminus;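 active = inhibition above the screen-wide average plus 3 SD, cut at about 13% in these data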;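 also: forskolin and galanin both at EC90 stimulate the cells; cAMP rise reported by CNG channel membrane potential dye signal; 0% = forskolin plus galanin with DMSO and 100% = forskolin alone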
# Gli-Sufu block: antagonists of Gli-Sufu signaling. Sufu-KO-LIGHT fibroblasts, Gli luciferase reporter luminescence. inhibition, % at 5 µM. 340,000 tested, 0.74% active;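 active = inhibition above about 55%, limit read from the data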;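 also: 0% = DMSO-treated cells and 100% = wells with medium but no cells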
# NR2F2 inh: blocks human COUP-TFII nuclear receptor | P24468 | HEK293T NGFI-A luciferase reporter, luminescence | inhibition, % at 8.6 µM | 370,000 tested, 0.7% active | AID 686940;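 active = inhibition above a per-plate cutoff, mean inhibition of test wells between control levels plus 3 SD, cut at about 38% in these data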;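 also: cells cotransfected with COUP-TFII expression vector driving the NGFI-A reporter; 0% = median of COUP-TF2 test wells and 100% = reporter-only cells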
# Target sequence (P24468 whole entry, looked up): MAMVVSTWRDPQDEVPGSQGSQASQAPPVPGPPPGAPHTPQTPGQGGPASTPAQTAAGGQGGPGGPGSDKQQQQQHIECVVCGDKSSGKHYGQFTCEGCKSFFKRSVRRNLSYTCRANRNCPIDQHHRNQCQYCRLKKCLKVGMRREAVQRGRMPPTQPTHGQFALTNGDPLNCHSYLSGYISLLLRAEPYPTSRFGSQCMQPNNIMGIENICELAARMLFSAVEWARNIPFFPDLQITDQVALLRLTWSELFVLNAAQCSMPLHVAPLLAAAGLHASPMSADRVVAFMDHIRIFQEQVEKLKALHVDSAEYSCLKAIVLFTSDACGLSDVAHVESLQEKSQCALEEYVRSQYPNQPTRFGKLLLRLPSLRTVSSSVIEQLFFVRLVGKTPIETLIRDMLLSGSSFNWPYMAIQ
# Gal4-VP16 ctr: counter-screen for COUP-TFII antagonists: inhibitors of VP16. shares compounds with NR2F2 inh. HEK293 Gal4-VP16 luciferase reporter, luminescence. inhibition, % at 8.5 µM. 2,500 tested, 25% active. AID 687007; in the data active = inhibition above about 13%
# COUP-TFII conf: COUP-TFII (NR2F2) inhibition, confirmation assay | shares compounds with NR2F2 inh | HEK293 NGFI-A luciferase reporter, luminescence | inhibition, % at 8.5 µM | 2,500 tested, 45% active;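 active = mean inhibition over three repeats above a set limit taken from the earlier primary screen, cut at about 38% in these data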;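 also: 100% = cells given the luciferase reporter alone without the COUP-TF2 vector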
# * hit, by the source's call; ? = inconclusive; nt = not tested or not shown; ! = not confirmed by another sample.
SMILES,aDG glyco act,HIV Env fusion,GalR3 antagonist,Gli-Sufu block,NR2F2 inh,Gal4-VP16 ctr,COUP-TFII conf
CN1C(=O)[C@@]23C[C@]4(c5c[nH]c6ccccc56)c5ccccc5N(S(=O)(=O)c5ccccc5)[C@@H]4N2C(=O)[C@@H]1SS3,nt,nt,nt,nt,107*,88*,90*
N=c1c2c(-c3ccccc3)c(-c3ccccc3)n(Cc3ccccc3)c2ncn1C1CCC(O)CC1 (stereo not given),nt,nt,nt,nt,7,nt,nt
C[n+]1ccc(-c2ccccc2)c2ccccc21,0,16,-6,46,40*,-2,14
Cc1ccc2[nH]c(C)c(CCNCc3ccco3)c2c1,0,-1,-10,4,-4,nt,nt
COc1ccc(-[n+]2c(-c3ccccc3)cc(-c3ccccc3)cc2-c2ccccc2)cc1,nt,-5,-14,83*,57*,20*,60*
CCC(C)C1NC(=O)C(NC(=O)C(CC(C)C)N(C)C(=O)C2CCCN2C(=O)C(C)O)C(C)OC(=O)C(Cc2ccc(OC)cc2)N(C)C(=O)C2CCCN2C(=O)C(CC(C)C)NC(=O)[C@H](C)C(=O)[C@H](C(C)C)OC(=O)CC1O (stereo not given in full),0,83*,-5,90*,91*,21*,88*
CN(C)c1ccc(/C=C/c2cc[n+](C)c3ccccc23)cc1,1,-11,-5,87*,84*,23*,82*
Oc1ccc(-[n+]2c(-c3ccccc3)cc(-c3ccccc3)cc2-c2ccccc2)cc1,0,?,-2,43,62*,8,51*
CCN(CC)c1ccc(/C=C2\C(=O)NC(=O)N(CC3CCCO3)C2=O)cc1 (stereo not given),0,3,0,-13,-1,nt,nt
CC(=O)OC1(C)CC(C)C(=O)C(C(O)CC2CC(=O)NC(=O)C2)C1 (stereo not given),4,nt,-5,89*,91*,15*,84*
CCN1CCN(c2ccc(N)c(C)c2)CC1,1,-6,1,48,-16,nt,nt
C[C@H]1CCC/C=C/[C@@H]2C[C@H](O)C[C@H]2[C@H](O)/C=C/C(=O)O1,0,94*!,0,89*,50*,10,33
COc1ccc(N2C(=O)/C(=C/C=C/c3ccccc3[N+](=O)[O-])C(=O)NC2=S)cc1,nt,-11,1,1,-9,nt,nt
C[C@@H]1C[C@@H]([C@H](O)CC2CC(=O)NC(=O)C2)C(=O)[C@@H](C)C1,0,nt,0,64*,87*,-2,67*
CCC(C)n1c(O)c(C=NCc2cccnc2)c(=O)[nH]c1=S (stereo not given),0,5,-3,6,10,nt,nt
CCCNS(=O)(=O)c1ccc(OCC(=O)N2CCN(Cc3ccc4c(c3)OCO4)CC2)c(C)c1,0,9,4,48,46*,1,21
O=C(N/N=C/c1c(O)n(CCc2ccc(F)cc2)c(=O)[nH]c1=O)c1ccccc1,0,-7,1,-8,-17,nt,nt
Cc1ccccc1CCC[C@H](CC1CCCCC1)CN(C)C(=O)Oc1ccccc1,nt,nt,nt,nt,-16,nt,nt
O=C(O)C(Cc1cnc[nH]1)NS(=O)(=O)c1ccc(Br)cc1 (stereo not given),0,23,-8,-21,-21,nt,nt
